PubChem BioAssay AID504725 (Broad Institute, 2011)
Results with a measured potency or affinity are listed apart. The source made the active and inactive calls. No rule for the calls is given here.

target: KSHV LANA C-terminal domain (residues 932-1162) binding to LBS DNA (UniProt O40947); experiment: KSHV LANA DNA-binding disruption – biochemical, fluorescence polarization, cherry-picked samples, dose response (AID 504725); conditions: MBP-C-LANA / FAM-LBS DNA fluorescence polarization, percent change from plate compound-well median; series mostly up to 35 µM; activity change, negative = inhibition: at the top concentration

Activity change, negative = inhibition, inactive:
Cc1cc(NS(=O)(=O)c2ccc(Nc3nc(-c4sc(N)nc4C)cs3)cc2)no1 -10.2%
CC1CC(C)(C)NC(=S)N1CC(=O)N(C)Cc1ccccc1 (configuration not stated) -0.507%
Nc1ccc(C(=O)Nc2ccc3c(O)cc(S(=O)(=O)O)cc3c2)cc1 -11.2%
O=C1CCCC2=C1C(c1ccc(O)c(O)c1)Nc1ccc3ncccc3c12 (configuration not stated) -2.14%
CCCc1nc(NCc2ccccn2)c2nnn(Cc3ccccc3F)c2n1 1.2%
COc1cccc2[nH]c(C(=O)NC(C)c3ccccc3)cc12 (configuration not stated) -2.36%
O=C1c2ccccc2C(=O)C1c1ccccn1 4.49%
COc1[nH]c(/N=C/c2ccccc2)c(C#N)c1C#N -0.93%
CSCCC(NC(=O)c1ccccc1Cl)C(=O)N1CCCC(C)C1 (configuration not stated) 0.532%
CCC(Sc1ncccc1C(=O)O)C(=O)N1CCCC1 (configuration not stated) 3.51%
CCSc1nnc(Cc2cc(=O)[nH]c(=O)[nH]2)n1-c1ccc(F)cc1 -1.06%
O=c1c2cc(O)c(O)cc2oc2cc(O)c(C3OC(CO)C(O)C(O)C3O)c(O)c12 (configuration not stated) -17.7%
CC(=O)OCCCn1c(C)[n+](C)c2cc(Cl)c(Cl)cc21 2.61%
O=c1c2c(nc3cc(-c4ccc(F)cc4)[nH]n13)CCC2 3.74%
FC(F)(F)c1nnc(-c2ccccc2)nc1N1CCCC1 1.81%
CC(=O)N(C(C)=O)N1C(=O)c2cccc3c(N4CCOCC4)ccc(c23)C1=O -9.94%
CCOC(=O)CN1NC2(CCCCCC2)NC1=S 1.87%
Cc1ccc2c(c1)nnn2C1CCN(C(=O)c2cccs2)CC1 -0.596%
Brc1ccc(-c2noc(COc3ccc4c(c3)CCC4)n2)o1 -1.67%
CCOC(=O)C1=C(COC(=O)c2ccc([N+](=O)[O-])s2)NC(=O)NC1C (configuration not stated) -6.39%
CC(=O)N/C(=N\OCc1ccc(Br)cc1)c1nonc1NC(C)=O -2.09%
Cc1ccc(NC(=S)N/C(=N/S(=O)(=O)c2ccccc2)c2ccccc2)cc1 0.947%
O=C(COc1cccc(F)c1)Nc1nc(-c2cccnc2)cs1 3.12%
CCCc1nnc(NC(=O)CCC(=O)NCc2ccc(OC)cc2)s1 -2.96%
COc1ccc(OCC(=O)N2CCN(c3cccc(C(F)(F)F)c3)CC2)cc1 2.95%
N#CCCN(CCC#N)C(=O)C1c2ccccc2Oc2ccccc21 -7.45%
CCCn1c(SCC(=O)NCc2cccs2)nc2c1c(=O)n(C)c(=O)n2C 1.8%
CCN(C(=O)COC(=O)CNS(=O)(=O)c1ccc(SC)c([N+](=O)[O-])c1)C1CCCCC1 -3.89%
CCN(CC(=O)NCc1cccs1)C(=O)c1ccc(S(=O)(=O)Nc2ccccc2C)cc1 1.8%
CCN1/C(=C2/SC(=S)N(NC(C)=O)C2=O)Sc2ccc(OC)cc21 -98.7%
Cc1ccc(/C=C/S(=O)(=O)N2CCC(C(=O)O)CC2)cc1 -6.1%
O=C(c1cccc(S(=O)(=O)NCc2ccccc2)c1)N1CCN(c2ccccc2Cl)CC1 -13%
Cc1c(C#N)c(=O)c(-[n+]2ccccc2)c([S-])n1-c1ccc(Cl)cc1 3.76%
Cn1c(N)c(C(=O)COC(=O)c2ccc(Cl)c(S(=O)(=O)N3CCCC3)c2)c(=O)n(C)c1=O -4.06%
O=C(O)c1ccccc1NC(=O)c1cc(-c2ccccc2)nc2ccccc12 -0.076%
O=C(NCCCN1CCCC1=O)c1ccc2c(c1)ncn2C1CCCCC1 3.25%

outcome, inactive:
O=C1c2c(O)ccc(O)c2C(=O)c2c(NCCNCCO)ccc(NCCNCCO)c21
